Screening data deposited in PubChem BioAssay by several laboratories.
The list is not random: actives were taken first. Their share in the collection is about 4.2%.
TIM10 inh = growth inhibitors of TIM10 yeast strain | inhibition, % at 10 µM | AID 463195 | 330,000 compounds, 1.4% hits | S. cerevisiae TIM10 strain growth, BacTiter-Glo luminescence, 24 h;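 active = inhibition of 40% or more at the single tested concentration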;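 also: wild-type TIM10 isogenic control strain grown at permissive 25 °C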
PfHsp90 yeast 2 = reduces growth (ATP signal) of yeast expressing P. falciparum Hsp90 | 310,000 compounds, 0.32% hits | S. cerevisiae expressing PfHsp90, BacTiter-Glo ATP, 48 h; yeast lacking PDR1 and PDR3 efflux regulators | inhibition, % at 9.4 µM;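 active = every replicate shows inhibition above about 80%, whatever the replicate mean, limit read from the data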
tim10-1 inh = inhibits growth of tim10-1 mutant yeast | 330,000 compounds, 2.2% hits | AID 463190 | inhibition, % at 20 µM | S. cerevisiae tim10-1 ts strain growth, BacTiter-Glo, 24 h;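 active = inhibition of at least 40%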;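 also: mutant grown at 25 °C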
NALP1 yeast inh = inhibitors of NALP1 inflammasome in yeast. S. cerevisiae NALP1/ASC/caspase-1 growth, X-gal OD620, 72 h. inhibition, % at 10 µM. 280,000 compounds, 0.61% hits; in the data active = inhibition mostly above about 24%, no sharp cut-off; inactive = mostly below about 32%
NLRP3 yeast inh = blocks the NALP3 inflammasome reconstituted in yeast | Yeast reconstituted NLRP3/ASC/caspase-1, beta-gal luminescence, 24 h | inhibition, % at 10 µM | 330,000 compounds, 0.39% hits | AID 2825;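 active = inhibition of 50% or more; inactive = inhibition below 50%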
tim23-1 inh = inhibits growth of tim23-1 mutant yeast | S. cerevisiae tim23-1 growth, BacTiter-Glo luminescence, 24 h | inhibition, % at 20 µM | 330,000 compounds, 1.3% hits | AID 463212;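 active = growth inhibition of the mutant yeast at or above 50%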;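 also: temperature-sensitive mutant grown at 25 °C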
NALP3 confirm = NALP3 inhibition confirmation in yeast. shares compounds with NLRP3 yeast inh. AID 435006. 1,300 compounds, 81% hits. yeast expressing human NALP3, luminescence. inhibition, % at 10 µM; in the data active = inhibition above about 48%
Casp1 ASC ctr = active in yeast caspase-1-ASC counter-screen for NALP3 inhibitors; yeast expressing Caspase-1-ASC, luminescence counter screen; inhibition, % at 10 µM; 1,000 compounds, 66% hits; shares compounds with NLRP3 yeast inh
NALP3 retest = confirmation retest of NALP3 inhibitors in yeast. inhibition, % at 10 µM. yeast expressing human NALP3, luminescence read-out. 1,000 compounds, 53% hits. shares compounds with NLRP3 yeast inh
tim10-1 conf = confirmation of tim10-1 mutant yeast growth inhibitors; S. cerevisiae tim10-1 ts strain growth, BacTiter-Glo, 24 h; 7,400 compounds, 56% hits; inhibition, % at 20 µM; shares compounds with tim10-1 inh;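 active = inhibition of yeast growth at or above a set limit in either of two repeat tests at 20 µM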;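 also: tim10-1 mutant grown at permissive 25 °C to find synthetic lethal compounds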
TIM10 conf = confirmation of TIM10 yeast growth inhibitors; shares compounds with TIM10 inh; S. cerevisiae tim10 strain growth, BacTiter-Glo luminescence, 24 h; inhibition, % at 10 µM; 4,600 compounds, 63% hits;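 active = inhibition of yeast growth at or above a set limit in either of two replicates at 10 µM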; also: this counterscreen used the strain with wild-type TIM10
tim23-1 conf = tim23-1 yeast growth inhibition, confirmed. shares compounds with tim23-1 inh. S. cerevisiae tim23-1 growth, BacTiter-Glo luminescence, 24 h. inhibition, % at 20 µM. 4,400 compounds, 83% hits. AID 463218;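 active = inhibition above about 39% in either of two replicate wells at 20 µM, limit read from the data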;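 also: temperature-sensitive tim23-1 mutant grown at 25 °C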
Of the large screens only hits and unclear results are named; the others gave an inactive call (follow-up assays come after a bar, where shown). Rule as the data show it, unless noted: active = inhibition above about 50%; inactive = the rest.

CC(C)c1ccc(-c2csc(NC(=O)c3cccs3)c2C(=O)O)cc1	TIM10 inh 81, tim10-1 inh 76, NLRP3 yeast inh 71, tim23-1 inh 67 | NALP3 confirm 84 | Casp1 ASC ctr 76 | NALP3 retest 74 | tim10-1 conf 86 | TIM10 conf 92 | tim23-1 conf 89
CCOc1cc(/C=C\[N+](=O)[O-])ccc1OCC(=O)Nc1ccccc1C	TIM10 inh 56, PfHsp90 yeast 2 110, NLRP3 yeast inh 58, tim23-1 inh 58 | NALP3 confirm inactive | TIM10 conf inactive | tim23-1 conf 78
N/C(=N\OC(=O)COc1ccc2ccccc2c1)c1ccncc1	none
COc1ccccc1C(C[N+](=O)[O-])c1c(N)n(C)c(=O)n(C)c1=O (stereo not given)	TIM10 inh 55, tim10-1 inh 57, NALP1 yeast inh active, NLRP3 yeast inh 77, tim23-1 inh 82 (no result: PfHsp90 yeast 2) | NALP3 confirm 51 | Casp1 ASC ctr 75 | NALP3 retest inactive | tim10-1 conf 61 | TIM10 conf 64 | tim23-1 conf 84
O=C1c2ccsc2SCCN1Cc1cccc(Cl)c1	none
CCOc1ccc(NC(=O)c2ccccc2NC(=O)c2cccnc2)cc1	none
C=C(C)COc1ccc2c(C)c(CC(=O)OC)c(=O)oc2c1C	TIM10 inh 87, tim10-1 inh 80, NLRP3 yeast inh 66, tim23-1 inh 61 | NALP3 confirm 78 | Casp1 ASC ctr 83 | NALP3 retest 80 | tim10-1 conf 76 | TIM10 conf 88 | tim23-1 conf 65
CCCC1CCC(c2ccc(C(=O)NN)cc2)CC1 (stereo not given)	TIM10 inh 47, NLRP3 yeast inh 51, tim23-1 inh 55 | NALP3 confirm inactive | TIM10 conf 32 | tim23-1 conf inactive
CCN(CC)c1ccc(/C=C2\SC(=O)N(C(C)C)C2=O)o1	TIM10 inh 57, tim10-1 inh 62, NLRP3 yeast inh 52, tim23-1 inh 60 (no result: PfHsp90 yeast 2) | NALP3 confirm inactive | Casp1 ASC ctr 56 | NALP3 retest inactive | tim10-1 conf 44 | TIM10 conf 64 | tim23-1 conf 74
Nc1nc(-c2cc(-c3ccccc3)no2)cs1	TIM10 inh 51, NLRP3 yeast inh 56, tim23-1 inh 80 | NALP3 confirm 75 | Casp1 ASC ctr 64 | NALP3 retest 61 | TIM10 conf 58 | tim23-1 conf 75
Cc1ccc(NC(=O)c2cc(N3C(=O)CCC3=O)ccc2N2CCOCC2)cc1	none
O=C(NC1=NCCS1)c1sc2ccccc2c1Cl	TIM10 inh 46, NLRP3 yeast inh 52, tim23-1 inh 73 | NALP3 confirm 63 | TIM10 conf 37 | tim23-1 conf 80
Nc1c(C(=O)c2ccccc2)oc2ccccc12	none
C[C@@]12C(=O)Nc3ccc(Cl)cc3C(=O)N1[C@H]1c3ccccc3OC[C@@H]1[C@@H]2c1ccccc1	PfHsp90 yeast 2 107, NLRP3 yeast inh 79, tim23-1 inh 61 (no result: NALP1 yeast inh) | NALP3 confirm 91 | Casp1 ASC ctr 70 | NALP3 retest 66 | tim23-1 conf 57
O=C1Nc2ccccc2/C1=C/c1ccccc1F	TIM10 inh 56, NLRP3 yeast inh 53, tim23-1 inh 53 | NALP3 confirm 53 | Casp1 ASC ctr inactive | NALP3 retest inactive | TIM10 conf 57 | tim23-1 conf 45
CC1(C)CC(c2nc(-c3ccc([N+](=O)[O-])cc3)cs2)CCO1 (stereo not given)	none | NALP3 confirm inactive
CCN(C(=O)c1ccc(S(=O)(=O)N2CCC(C)CC2)cc1)C1CCS(=O)(=O)C1 (stereo not given)	none (no result: NALP1 yeast inh)
Cc1c(Cl)sn(-c2ccc(Cl)cc2)c1=O	TIM10 inh 97, PfHsp90 yeast 2 111, tim10-1 inh 96, NALP1 yeast inh 98, NLRP3 yeast inh 56, tim23-1 inh 55 | NALP3 confirm inactive | Casp1 ASC ctr 69 | NALP3 retest inactive | tim10-1 conf 98 | TIM10 conf 100 | tim23-1 conf 99
COc1cccc(C(=O)Nc2ccccc2C(=O)NCC2CCCO2)c1 (stereo not given)	none
COc1ccc(/C=C/C(=O)Nc2ccc3c(c2)CCC3)cc1OC	NLRP3 yeast inh 59, tim23-1 inh 54 | NALP3 confirm inactive | tim23-1 conf 55
CCOc1ccc(CN(C)CC(=O)NCc2ccc(F)cc2)cc1	none
O=C(N/N=C/c1ccc2cccc(OCc3ccccc3)c2n1)c1ccc(Cl)cc1	none
CSc1nc2cc(Oc3cccc(Cl)c3Cl)c(Cl)cc2[nH]1	TIM10 inh 55, PfHsp90 yeast 2 109, tim10-1 inh 53, NLRP3 yeast inh 83, tim23-1 inh 74 | NALP3 confirm 91 | Casp1 ASC ctr 96 | NALP3 retest 95 | tim10-1 conf 51 | TIM10 conf 65 | tim23-1 conf inactive
O=C(Nc1csc(Cl)c1)c1ccccc1	TIM10 inh 43, NLRP3 yeast inh 80, tim23-1 inh 56 (no result: NALP1 yeast inh) | NALP3 confirm 81 | Casp1 ASC ctr 86 | NALP3 retest 79 | TIM10 conf 41 | tim23-1 conf 69
CCCCCCCCCn1c2c(c(=N)c3c1CCC3)CCC2	TIM10 inh 48, tim10-1 inh 64, NALP1 yeast inh 27, NLRP3 yeast inh 59, tim23-1 inh 67 | NALP3 confirm 65 | Casp1 ASC ctr inactive | NALP3 retest 55 | tim10-1 conf 60 | TIM10 conf 50 | tim23-1 conf 83
O=S(=O)(c1ccc(N2CCN(CCO)CC2)nc1)N1CCOCC1	none (no result: NALP1 yeast inh)
Cc1nc(Nc2nc3c(c(=O)[nH]2)CCC3)nc2ccccc12	TIM10 inh 83, tim10-1 inh 60, NLRP3 yeast inh 77, tim23-1 inh 64 (no result: NALP1 yeast inh) | NALP3 confirm 71 | Casp1 ASC ctr inactive | NALP3 retest inactive | tim10-1 conf 72 | TIM10 conf 75 | tim23-1 conf 62
CCOC(=O)C1(Cc2cccc(F)c2)CCN(Cc2cnn(CC)c2C)CC1	none
